Unmarked numbers belong to inactive results.
Compound: C#CCNC(=O)CCSSCCC(=O)NCCc1ccc(C=O)c(C=O)c1
Assay: lysine labeling ratio R10:1 (500 µM / 50 µM probe), SILAC-ABPP in living cells; higher = lower intrinsic lysine reactivity toward the probe, active = 2 or less
Conditions: HeLa; probe concentrations 500 vs 50 µM
How it was run: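 Forward and reverse SILAC label swaps were used with living light and heavy HeLa cells in PBS at room temperature, which were given an alkyne-tagged, disulfide-linked lysine probe at 50 µM or 500 µM. R is the per-lysine filtered median high-probe/low-probe MS1 peptide ratio, with the median then taken across both swap directions. Values are limited to 20.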

Sequence of UniProt Q9P0L0 (Q9P0L0 whole entry): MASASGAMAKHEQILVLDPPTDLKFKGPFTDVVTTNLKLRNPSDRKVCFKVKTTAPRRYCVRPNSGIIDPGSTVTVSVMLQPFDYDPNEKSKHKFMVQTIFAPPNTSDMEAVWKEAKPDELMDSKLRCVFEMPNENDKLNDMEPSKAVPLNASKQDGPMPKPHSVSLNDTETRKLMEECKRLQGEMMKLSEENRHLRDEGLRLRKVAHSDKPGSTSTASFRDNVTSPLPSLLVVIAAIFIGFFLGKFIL
Sequence of UniProt P26641 (P26641 whole entry): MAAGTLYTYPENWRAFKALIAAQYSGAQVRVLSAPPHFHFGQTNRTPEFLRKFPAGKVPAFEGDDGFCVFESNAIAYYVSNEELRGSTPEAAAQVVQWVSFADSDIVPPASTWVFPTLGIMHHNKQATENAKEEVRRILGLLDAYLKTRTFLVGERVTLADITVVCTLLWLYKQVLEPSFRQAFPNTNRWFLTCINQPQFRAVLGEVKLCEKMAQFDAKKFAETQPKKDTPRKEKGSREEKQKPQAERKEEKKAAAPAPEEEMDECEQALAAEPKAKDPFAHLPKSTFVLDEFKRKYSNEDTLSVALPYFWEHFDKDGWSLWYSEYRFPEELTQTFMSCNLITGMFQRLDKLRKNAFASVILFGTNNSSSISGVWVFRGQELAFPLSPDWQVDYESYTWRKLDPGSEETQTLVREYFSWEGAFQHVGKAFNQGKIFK
Sequence of UniProt Q99985 (Q99985 whole entry): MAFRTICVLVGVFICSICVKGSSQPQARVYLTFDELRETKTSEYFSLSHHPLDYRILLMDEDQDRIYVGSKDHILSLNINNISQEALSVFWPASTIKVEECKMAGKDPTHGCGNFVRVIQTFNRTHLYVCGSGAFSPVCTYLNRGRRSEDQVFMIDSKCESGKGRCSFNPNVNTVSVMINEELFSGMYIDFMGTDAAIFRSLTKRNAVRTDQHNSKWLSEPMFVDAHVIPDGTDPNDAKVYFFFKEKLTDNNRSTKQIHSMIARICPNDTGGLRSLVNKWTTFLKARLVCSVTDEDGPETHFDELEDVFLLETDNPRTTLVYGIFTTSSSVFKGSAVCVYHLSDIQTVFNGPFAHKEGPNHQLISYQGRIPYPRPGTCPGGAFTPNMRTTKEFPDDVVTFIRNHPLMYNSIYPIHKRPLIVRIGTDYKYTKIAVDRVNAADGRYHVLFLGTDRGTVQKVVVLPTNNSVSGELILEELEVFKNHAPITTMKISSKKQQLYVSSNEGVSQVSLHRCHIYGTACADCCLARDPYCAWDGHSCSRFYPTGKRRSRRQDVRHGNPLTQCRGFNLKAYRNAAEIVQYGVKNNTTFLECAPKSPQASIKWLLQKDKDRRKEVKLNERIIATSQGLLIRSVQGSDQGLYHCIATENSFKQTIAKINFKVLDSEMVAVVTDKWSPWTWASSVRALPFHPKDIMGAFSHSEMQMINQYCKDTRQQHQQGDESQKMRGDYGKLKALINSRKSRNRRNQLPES
Sequence of UniProt P28827 (P28827 whole entry): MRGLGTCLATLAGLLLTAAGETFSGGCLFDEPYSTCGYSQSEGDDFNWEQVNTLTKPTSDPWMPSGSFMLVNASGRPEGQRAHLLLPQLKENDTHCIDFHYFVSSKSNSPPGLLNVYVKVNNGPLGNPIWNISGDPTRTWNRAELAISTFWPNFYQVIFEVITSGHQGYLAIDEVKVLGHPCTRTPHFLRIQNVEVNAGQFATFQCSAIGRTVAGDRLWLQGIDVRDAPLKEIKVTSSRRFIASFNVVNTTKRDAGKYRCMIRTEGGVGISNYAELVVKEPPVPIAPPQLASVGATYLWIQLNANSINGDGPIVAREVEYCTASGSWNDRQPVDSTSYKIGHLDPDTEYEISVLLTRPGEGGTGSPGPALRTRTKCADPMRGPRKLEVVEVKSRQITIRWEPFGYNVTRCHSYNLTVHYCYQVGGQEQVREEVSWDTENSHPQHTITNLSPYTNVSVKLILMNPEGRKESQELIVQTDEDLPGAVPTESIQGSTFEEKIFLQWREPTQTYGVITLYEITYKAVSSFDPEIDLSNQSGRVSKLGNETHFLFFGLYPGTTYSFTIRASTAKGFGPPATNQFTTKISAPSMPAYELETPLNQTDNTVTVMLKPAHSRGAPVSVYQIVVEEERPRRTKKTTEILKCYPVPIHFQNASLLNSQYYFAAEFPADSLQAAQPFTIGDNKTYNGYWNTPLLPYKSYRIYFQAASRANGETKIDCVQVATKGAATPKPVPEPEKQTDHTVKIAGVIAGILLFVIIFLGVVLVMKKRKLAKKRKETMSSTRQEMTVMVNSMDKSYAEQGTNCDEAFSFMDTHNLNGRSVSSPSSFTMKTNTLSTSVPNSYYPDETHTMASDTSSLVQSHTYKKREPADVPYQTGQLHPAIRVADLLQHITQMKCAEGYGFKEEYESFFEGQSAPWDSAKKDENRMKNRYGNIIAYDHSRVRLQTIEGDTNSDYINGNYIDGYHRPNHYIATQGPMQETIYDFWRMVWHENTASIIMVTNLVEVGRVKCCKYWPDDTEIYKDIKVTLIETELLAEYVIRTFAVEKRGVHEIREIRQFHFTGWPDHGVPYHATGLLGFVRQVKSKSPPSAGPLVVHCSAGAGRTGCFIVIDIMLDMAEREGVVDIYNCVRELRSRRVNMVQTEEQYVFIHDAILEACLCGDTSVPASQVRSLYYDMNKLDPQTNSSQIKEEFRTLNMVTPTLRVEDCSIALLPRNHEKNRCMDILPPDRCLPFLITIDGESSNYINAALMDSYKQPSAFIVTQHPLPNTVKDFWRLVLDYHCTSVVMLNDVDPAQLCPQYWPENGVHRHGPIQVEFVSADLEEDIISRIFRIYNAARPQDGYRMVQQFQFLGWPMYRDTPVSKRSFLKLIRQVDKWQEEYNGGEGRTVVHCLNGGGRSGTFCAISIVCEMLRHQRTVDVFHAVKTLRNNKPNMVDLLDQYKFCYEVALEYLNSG
Sequence of UniProt P19827 (P19827 whole entry): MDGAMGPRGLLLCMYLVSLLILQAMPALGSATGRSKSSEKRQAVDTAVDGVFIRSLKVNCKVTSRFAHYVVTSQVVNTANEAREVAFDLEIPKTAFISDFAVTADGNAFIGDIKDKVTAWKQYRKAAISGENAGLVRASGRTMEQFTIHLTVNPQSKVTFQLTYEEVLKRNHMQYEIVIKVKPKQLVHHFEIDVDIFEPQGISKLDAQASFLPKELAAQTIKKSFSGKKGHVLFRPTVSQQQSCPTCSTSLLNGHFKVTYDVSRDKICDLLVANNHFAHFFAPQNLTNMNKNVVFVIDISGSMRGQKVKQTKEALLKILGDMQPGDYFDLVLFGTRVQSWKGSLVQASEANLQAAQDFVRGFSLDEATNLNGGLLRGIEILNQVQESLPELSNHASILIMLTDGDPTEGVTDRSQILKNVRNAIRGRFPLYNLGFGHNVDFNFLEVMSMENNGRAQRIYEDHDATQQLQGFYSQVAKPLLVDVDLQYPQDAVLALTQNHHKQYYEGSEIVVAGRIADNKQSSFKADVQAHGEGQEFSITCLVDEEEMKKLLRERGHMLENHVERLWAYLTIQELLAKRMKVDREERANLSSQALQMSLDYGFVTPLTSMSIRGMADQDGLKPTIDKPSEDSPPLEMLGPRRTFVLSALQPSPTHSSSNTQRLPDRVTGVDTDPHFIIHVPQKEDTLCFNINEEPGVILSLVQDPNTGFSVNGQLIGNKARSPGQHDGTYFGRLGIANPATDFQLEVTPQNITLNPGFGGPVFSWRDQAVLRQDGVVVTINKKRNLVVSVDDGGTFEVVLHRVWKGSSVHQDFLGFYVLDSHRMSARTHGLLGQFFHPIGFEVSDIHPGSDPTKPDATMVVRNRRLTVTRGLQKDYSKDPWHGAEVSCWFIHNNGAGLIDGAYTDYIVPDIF
Sequence of UniProt Q92854 (Q92854 whole entry): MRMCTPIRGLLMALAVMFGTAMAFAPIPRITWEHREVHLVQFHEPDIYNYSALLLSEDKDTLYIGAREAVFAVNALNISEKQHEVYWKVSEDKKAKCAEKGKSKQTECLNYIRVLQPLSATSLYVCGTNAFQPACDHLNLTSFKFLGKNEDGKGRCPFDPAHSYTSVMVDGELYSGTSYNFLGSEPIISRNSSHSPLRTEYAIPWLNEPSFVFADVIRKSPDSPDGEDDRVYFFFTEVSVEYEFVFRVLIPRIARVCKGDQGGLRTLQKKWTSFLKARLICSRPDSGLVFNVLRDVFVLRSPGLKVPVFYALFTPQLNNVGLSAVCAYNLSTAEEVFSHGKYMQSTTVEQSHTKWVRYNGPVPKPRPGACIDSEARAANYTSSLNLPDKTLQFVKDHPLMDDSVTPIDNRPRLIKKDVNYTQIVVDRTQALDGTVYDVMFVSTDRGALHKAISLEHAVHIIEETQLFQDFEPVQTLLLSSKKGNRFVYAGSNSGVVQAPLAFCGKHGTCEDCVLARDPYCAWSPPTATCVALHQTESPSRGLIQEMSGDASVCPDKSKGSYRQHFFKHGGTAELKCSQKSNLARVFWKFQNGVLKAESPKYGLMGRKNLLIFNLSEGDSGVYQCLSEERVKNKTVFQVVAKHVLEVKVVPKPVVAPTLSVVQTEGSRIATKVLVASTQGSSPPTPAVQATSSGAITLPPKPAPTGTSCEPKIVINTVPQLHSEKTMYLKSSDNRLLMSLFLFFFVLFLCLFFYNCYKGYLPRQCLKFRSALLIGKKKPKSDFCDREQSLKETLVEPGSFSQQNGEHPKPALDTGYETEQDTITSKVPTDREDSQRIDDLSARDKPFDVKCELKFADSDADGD
Sequence of UniProt P53007 (P53007 whole entry, looked up): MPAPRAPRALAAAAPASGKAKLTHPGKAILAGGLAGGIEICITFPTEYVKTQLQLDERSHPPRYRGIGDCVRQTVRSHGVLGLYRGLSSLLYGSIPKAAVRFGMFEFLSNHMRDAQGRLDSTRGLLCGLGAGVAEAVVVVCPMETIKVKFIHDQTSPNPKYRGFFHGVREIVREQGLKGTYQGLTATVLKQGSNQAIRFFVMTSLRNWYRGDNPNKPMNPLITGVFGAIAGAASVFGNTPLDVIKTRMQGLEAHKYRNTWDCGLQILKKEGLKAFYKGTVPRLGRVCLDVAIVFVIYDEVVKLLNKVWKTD

Q: Which “lysine labeling ratio R10:1” value does the source give for “SEMA4D (lysine site: K219) (UniProt Q92854)” here?
A: 2.27

Q: “PTPRM (lysine site: K375) (UniProt P28827)” was tested. Which “lysine labeling ratio R10:1” value did it give?
A: 5.3

Q: For “HNRNPU (lysine site: K565) (UniProt Q00839)”, which “lysine labeling ratio R10:1” value is on record?
A: 3.39

Q: With “FADS2 (lysine site: K108) (UniProt O95864)” as the target, how does the “lysine labeling ratio R10:1” value read?
A: 1.75 (active)

Q: “FLNA (lysine site: K876) (UniProt P21333)” was tested. Which “lysine labeling ratio R10:1” value did it give?
A: 4.23

Q: Which “lysine labeling ratio R10:1” value does the source give for “SEMA3C (lysine site: K613) (UniProt Q99985)” here?
A: 5.77

Q: “PLXNA1 (lysine site: K868) (UniProt Q9UIW2)” was tested. Which “lysine labeling ratio R10:1” value did it give?
A: 1.37 (active)

Q: With “SLC25A1 (lysine site: K160) (UniProt P53007)” as the target, how does the “lysine labeling ratio R10:1” value read?
A: 2.79

Q: With “VAPA (lysine site: K174) (UniProt Q9P0L0)” as the target, how does the “lysine labeling ratio R10:1” value read?
A: 1.89 (active)

Q: With “VAPA (lysine site: K180) (UniProt Q9P0L0)” as the target, how does the “lysine labeling ratio R10:1” value read?
A: 1.96 (active)

Q: With “EEF1G (lysine site: K437) (UniProt P26641)” as the target, how does the “lysine labeling ratio R10:1” value read?
A: 3.73

Q: How did the “lysine labeling ratio R10:1” value turn out when UniProt Q15149 (lysine site: K2142) was run?
A: 3.4

Q: With “ITGA2 (lysine site: K603) (UniProt P17301)” as the target, how does the “lysine labeling ratio R10:1” value read?
A: 1.54 (active)

Q: How did the “lysine labeling ratio R10:1” value turn out when “CCT4 (lysine site: K489) (UniProt P50991)” was run?
A: 2.21

Q: With “ATAD3B (lysine site: K135) (UniProt Q5T9A4)” as the target, how does the “lysine labeling ratio R10:1” value read?
A: 2.68

Q: With “ITGA6 (lysine site: K986) (UniProt P23229)” as the target, how does the “lysine labeling ratio R10:1” value read?
A: 1.78 (active)

Q: “ITIH1 (lysine site: K125) (UniProt P19827)” was tested. Which “lysine labeling ratio R10:1” value did it give?
A: 4.42
